Bioassay records: PubChem BioAssay, Broad Institute
The sample as a whole holds a higher share of hits than the screen did.
IDE exosite FP – exo-site inhibitors of human insulin-degrading enzyme. P14735. purified IDE, FL-6b probe fluorescence polarization; hits give low values. z-score at 20 µM. 6.3% of 17,000 active. AID 1259349;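 active = z-score of -3 or lower, meaning strong loss of probe binding signal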;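 note: His-tagged human IDE residues 42-1019 made in E. coli with 30 nM FL-6b probe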
Active calls of the source: *.

SMILES	IDE exosite FP
CC(C)NC(=O)N1CCCCN2[C@H](C1)[C@H](c1ccc(C#Cc3ccccc3F)cc1)[C@@H]2CO	-9.6*
COc1cccc(-c2ccc([C@@H]3[C@@H](CO)N4CCCCN(S(=O)(=O)c5cn(C)cn5)C[C@H]34)cc2)c1	1.4
O=C(C1CCCCC1)N1CC(=O)N2[C@H](CO)[C@@H](c3ccc(C#Cc4cccc(F)c4)cc3)[C@H]2C1	-0.72
C[C@@H]1CCCn2cc(nn2)COCCNC1=O	0.49
CO[C@@H]1CN(C)C(=O)c2ccc(NC(=O)c3ccccc3F)cc2OC[C@H](C)N(C)C[C@@H]1C	0.62
COc1ccc(NC(=O)N(C)C[C@H]2OCc3cnnn3CCCC(=O)N([C@@H](C)CO)C[C@@H]2C)c(OC)c1	-1.3
CN1C(=O)c2cc(NC(=O)Nc3ccccc3Cl)ccc2OC[C@H]2O[C@@H](CC(=O)NCCCN3CCOCC3)CC[C@@H]21	-6.1*
Cc1ccccc1-c1ccc([C@H]2[C@@H](CO)N3C(=O)CN(C(=O)c4ccc(F)cc4)C[C@@H]23)cc1	-0.95
CN1CCN(C(=O)c2cc3c(c(-c4cccc(C#CCC5CCCC5)c4)n2)[C@H](CCO)N(S(=O)C(C)(C)C)C3)CC1 (stereo partly drawn)	-0.25
OC[C@H]1[C@H](c2ccc(-c3ccccc3)cc2)[C@H]2CN(CCC(F)(F)F)CCCCN21	0.51
CN1CCCCN2[C@@H](CO)[C@@H](c3ccc(/C=C/c4ccccc4)cc3)[C@@H]2C1	-6.8*
C/C=C/c1ccc(C2[C@H]3CNC[C@@H]2N3Cc2cc(OC)cc(OC)c2)cc1 (stereo partly drawn)	2.2
C/C=C/c1ccc([C@@H]2[C@@H](CO)N3C(=O)CN(C(=O)c4ccccc4)C[C@H]23)cc1	0.25
CS(=O)(=O)N1[C@H](C#N)[C@H](c2ccccc2)[C@@H]1CO	3.1
CO[C@H]1CN(C)C(=O)c2cc(NC(=O)c3ccc(Oc4ccccc4)cc3)ccc2OC[C@H](C)NC[C@@H]1C	-1.3
COc1ccccc1C#Cc1ccc([C@@H]2[C@H]3CN(C(=O)C4CCC4)CCCCN3[C@H]2CO)cc1	-6.8*
COc1ccc(C#Cc2ccc([C@@H]3[C@H]4CN(C(C)=O)CC(=O)N4[C@H]3CO)cc2)cc1	2.8
O=C(Nc1ccccc1Cl)N1[C@@H]2CNC[C@H]1C2c1ccc(-c2ccccc2)cc1 (stereo partly drawn)	1.2
COc1ccccc1-c1ccc([C@@H]2[C@H]3CN(C(=O)NC4CCCC4)CCCCN3[C@H]2CO)cc1	-12*
CCCC#Cc1ccc([C@@H]2[C@H]3CN(C(=O)Nc4ccc(F)cc4)CC(=O)N3[C@H]2CO)cc1	4.3
CC(C)(O)C#Cc1ccc([C@H]2[C@@H](CO)N3CCCCN(C(=O)c4cccc(F)c4)C[C@@H]23)cc1	1.2
COCC(=O)N1CC(=O)N2[C@H](CO)[C@H](c3ccc(C#CC4CC4)cc3)[C@H]2C1	0.22
OC[C@@H]1[C@H](c2ccc(C3=CCCC3)cc2)[C@H]2CN(Cc3cncnc3)CCCCN12	0.59
C/C=C/c1ccc([C@@H]2[C@@H](CO)N(C(=O)C3CC3)[C@H]2CN(C)C(=O)CN(C)C)cc1	0.98
Cc1ccccc1S(=O)(=O)N1CCCCN2[C@H](CO)[C@H](c3ccc(-c4cccnc4)cc3)[C@@H]2C1	0.85
SMILES	IDE exosite FP
COCC(=O)N1CCCCN2[C@H](CO)[C@@H](c3ccc(C#Cc4ccc(OC)cc4)cc3)[C@H]2C1	1.7
COCC(=O)N1CCCCN2[C@H](CO)[C@H](c3ccc(C#Cc4ccc(OC)cc4)cc3)[C@@H]2C1	-8.5*
CCC(=O)N1[C@H](CO)[C@@H](c2ccccc2)[C@@H]1CN(C(C)C)S(C)(=O)=O	4.2
COc1ccccc1-c1ccc([C@H]2[C@H](CO)N[C@@H]2C#N)cc1	-4.2*
COc1ccccc1NC(=O)N1CCCCN2[C@H](CO)[C@H](c3ccc(-c4cccc(C)c4)cc3)[C@@H]2C1	-0.063
C[C@@H](NC(=O)C[C@H]1CC[C@@H]2[C@@H](COc3ccc(NC(=O)C4CCOCC4)cc3C(=O)N2C)O1)c1ccccc1	-1.7
C[C@@H]1CN([C@H](C)CO)C(=O)c2cc(N(C)C)ccc2O[C@@H]1CN(C)Cc1ccc(Oc2ccccc2)cc1	-2.3
CC(=O)NC[C@@H]1[C@H](c2ccc(-c3ccccc3)cc2)[C@@H](CO)N1C(=O)C1CC1	2.6
O=C(c1cccnc1)N1CC(=O)N2[C@H](CO)[C@H](c3ccc(-c4cccnc4)cc3)[C@H]2C1	-0.66
C/C=C/c1ccc([C@H]2[C@@H](CNC(=O)c3ccccn3)N(C(=O)CC)[C@H]2CO)cc1	3.1
CCS(=O)(=O)NCC[C@H]1CC[C@H](NC(=O)Nc2cc(Cl)cc(Cl)c2)[C@H](CO)O1	-0.021
O=C(CN1CCOCC1)N1CCCCN2[C@H](CO)[C@H](c3ccc(C#Cc4ccccc4F)cc3)[C@H]2C1	-5.5*
